# Where “and” joins values, the source holds several entries; their conditions need not be identical. Identical values can stand only once. Among all 5,500 compounds or so, about 2,000 (36%) were called active. Roughly 18% stayed inconclusive and do not appear here. The list shows a part of the results. Values without a mark were called inactive. Cut-off read from the data, not from the text of the source: active = normalized growth mostly below about 0.91 (no sharp cut-off); inconclusive = no clear call, values can overlap the other calls; inactive = mostly above about 0.92.
# Test: chemical genetic growth profiling, strain panel (AID 1159580);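 note: tested at 20 µM; growth read once vehicle control cultures reached saturation at 30 °C; 1 = growth at the plate median or of vehicle wells; lower values mean less growth of the strain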
# Conditions: S. cerevisiae deletion strains, growth OD
smiles,measurement,setting,value
COc1ccc2cc([C@H](C)C(=O)O)ccc2c1,normalized growth,"locus YAL013W, strain DEP1, hits give low values",1
same,normalized growth,"locus YAL021C, strain ccr4, hits give low values",0.943
same,normalized growth,"locus YAL026C, strain drs2, hits give low values",0.961
same,normalized growth,"locus YAL030W, strain snc1, hits give low values",0.981
same,normalized growth,"locus YAL040C, strain CLN3, hits give low values",1.07
same,normalized growth,"locus YBL061C, strain skt5, hits give low values",0.984
same,normalized growth,"locus YBR009C, strain hhf1, hits give low values",0.98
same,normalized growth,"locus YBR021W, strain FUR4, hits give low values",0.958
same,normalized growth,"locus YBR023C, strain chs3, hits give low values",0.987
same,normalized growth,"locus YBR171W, strain sec66, hits give low values",0.963
same,normalized growth,"locus YBR229C, strain ROT2, hits give low values",1
same,normalized growth,"locus YBR231C, strain swc5, hits give low values",0.996
same,normalized growth,"locus YBR279W, strain paf1, hits give low values",0.967
same,normalized growth,"locus YCL011C, strain gbp2, hits give low values",0.98
same,normalized growth,"locus YCL016C, strain dcc1, hits give low values",0.993
same,normalized growth,"locus YCL029C, strain bik1, hits give low values",0.999
same,normalized growth,"locus YCL061C, strain MRC1 (second series), hits give low values",0.994
same,normalized growth,"locus YCL061C, strain MRC1, hits give low values",0.974
same,normalized growth,"locus YCL069W, strain vba3, hits give low values",0.968
same,normalized growth,"locus YCR088W, strain abp1, hits give low values",0.972
same,normalized growth,"locus YDL005C, strain med2, hits give low values",0.96
same,normalized growth,"locus YDL035C, strain GPR1, hits give low values",0.984
same,normalized growth,"locus YDL040C, strain nat1, hits give low values",0.973
same,normalized growth,"locus YDL074C, strain BRE1, hits give low values",0.989
same,normalized growth,"locus YDL101C, strain DUN1, hits give low values",1.02
same,normalized growth,"locus YDL134C, strain PPH21, hits give low values",1
same,normalized growth,"locus YDL185W, strain tfp1, hits give low values",0.957
same,normalized growth,"locus YDL192W, strain arf1, hits give low values",0.985
same,normalized growth,"locus YDR001C, strain nth1, hits give low values",0.98
same,normalized growth,"locus YDR069C, strain doa4, hits give low values",0.963
same,normalized growth,"locus YDR101C, strain arx1, hits give low values",1.01
same,normalized growth,"locus YDR137W, strain rgp1, hits give low values",0.932
same,normalized growth,"locus YDR150W, strain NUM1, hits give low values",1.01
same,normalized growth,"locus YDR159W, strain sac3, hits give low values",0.926
same,normalized growth,"locus YDR162C, strain NBP2, hits give low values",0.99
same,normalized growth,"locus YDR195W, strain ref2",0.932
same,normalized growth,"locus YDR297W, strain sur2, hits give low values",0.978
same,normalized growth,"locus YDR318W, strain mcm21, hits give low values",0.996
same,normalized growth,"locus YDR334W, strain swr1, hits give low values",0.961
same,normalized growth,"locus YDR335W, strain msn5, hits give low values",0.988
same,normalized growth,"locus YDR363W, strain ESC2, hits give low values",0.979
same,normalized growth,"locus YDR388W, hits give low values",0.998
same,normalized growth,"locus YDR392W, strain spt3, hits give low values",0.842
same,normalized growth,"locus YDR502C, strain sam2, hits give low values",0.964
same,normalized growth,"locus YEL003W, strain gim4, hits give low values",0.951
same,normalized growth,"locus YEL037C, strain rad23, hits give low values",0.958
same,normalized growth,"locus YEL061C, strain CIN8 (second series), hits give low values",0.964
same,normalized growth,"locus YEL061C, strain CIN8, hits give low values",1
same,normalized growth,"locus YER002W, strain NOP16, hits give low values",0.969
same,normalized growth,"locus YER015W, strain faa2, hits give low values",0.978
same,normalized growth,"locus YER016W, strain bim1, hits give low values",0.976
same,normalized growth,"locus YER110C, hits give low values",0.992
same,normalized growth,"locus YER111C, strain swi4, hits give low values",0.966
same,normalized growth,"locus YER155C, strain BEM2 (second series), hits give low values",0.964
same,normalized growth,"locus YER155C, strain BEM2, hits give low values",0.975
same,normalized growth,"locus YER167W, strain BCK2, hits give low values",0.986
same,normalized growth,"locus YFR010W, strain ubp6, hits give low values",0.959
same,normalized growth,"locus YGL078C, strain dbp3, hits give low values",0.957
same,normalized growth,"locus YGL086W, strain mad1, hits give low values",0.98
same,normalized growth,"locus YGL167C, strain pmr1, hits give low values",0.977
same,normalized growth,"locus YGL173C, strain kem1, hits give low values",0.97
same,normalized growth,"locus YGL227W, strain vid30, hits give low values",0.98
same,normalized growth,"locus YGL240W, strain doc1, hits give low values",0.962
same,normalized growth,"locus YGL248W, strain PDE1, hits give low values",1
same,normalized growth,"locus YGL253W, strain hxk2, hits give low values",0.985
same,normalized growth,"locus YGR078C, strain PAC10, hits give low values",1
same,normalized growth,"locus YGR135W, strain pre9, hits give low values",0.984
same,normalized growth,"locus YGR229C, strain SMI1, hits give low values",0.999
same,normalized growth,"locus YGR252W, strain gcn5, hits give low values",0.933
same,normalized growth,"locus YHR013C, strain ard1, hits give low values",0.928
same,normalized growth,"locus YHR027C, strain rpn1, hits give low values",0.971
same,normalized growth,"locus YHR030C, strain SLT2, hits give low values",1.01 and 0.896
same,normalized growth,"locus YHR079C, strain IRE1 (second series), hits give low values",1
same,normalized growth,"locus YHR079C, strain IRE1, hits give low values",0.881
same,normalized growth,"locus YHR094C, strain hxt1, hits give low values",0.986
same,normalized growth,"locus YHR129C, strain ARP1, hits give low values",1.01
same,normalized growth,"locus YHR142W, strain chs7, hits give low values",0.965
same,normalized growth,"locus YHR200W, strain rpn10, hits give low values",0.982
same,normalized growth,"locus YIL066C, strain RNR3, hits give low values",1.01
same,normalized growth,"locus YIL073C, strain SPO22, hits give low values",1.03
same,normalized growth,"locus YIL125W, strain kgd1, hits give low values",0.93 (active)
same,normalized growth,"locus YIR030C, strain dcg1, hits give low values",0.995
same,normalized growth,"locus YJL092W, strain hpr5, hits give low values",0.959
same,normalized growth,"locus YJL095W, strain BCK1 (second series), hits give low values",0.987
same,normalized growth,"locus YJL095W, strain BCK1, hits give low values",1.04 and 0.918
same,normalized growth,"locus YJL115W, strain asf1, hits give low values",0.96
same,normalized growth,"locus YJL129C, strain trk1, hits give low values",0.9
same,normalized growth,"locus YJL134W, strain LCB3, hits give low values",1
same,normalized growth,"locus YJL154C, strain vps35, hits give low values",0.976
same,normalized growth,"locus YJL164C, strain tpk1, hits give low values",0.967
same,normalized growth,"locus YJL166W, strain qcr8, hits give low values",0.97
same,normalized growth,"locus YJL168C, strain set2, hits give low values",0.991
same,normalized growth,"locus YJL187C, strain SWE1 (second series), hits give low values",1.02
same,normalized growth,"locus YJL187C, strain SWE1, hits give low values",0.972
same,normalized growth,"locus YJR043C, strain POL32, hits give low values",0.981
same,normalized growth,"locus YJR066W, strain TOR1, hits give low values",0.845
